Records with an inconclusive call do not appear. The source made the active and inactive calls. Unless noted, calls come from the whole dose curve; as a rule, active = well fitted curve in the direction sought with a large enough effect in the repeat runs; inconclusive = weak or mixed curves; inactive = no such curve, though single readings can be large; an effect the other way counts as inactive or inconclusive.

Assay [1] can be described thus: A CellTox Green Cytotoxicity Assay to monitor cytotoxicity in HepG2 cells - 0 hour (AID 1224882). Note: nearly all actives have a fitted effect of over 35% in size. The following applies: CellTox Green fluorescence; series mostly up to 76.8 µM. Put shortly:
(§1)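 HepG2 cells, 600/well, preincubated 5 h with CellTox Green dye, then exposed to Tox21 compounds in DMSO at 37 C for up to 40 h. Dead-cell DNA fluorescence read at the indicated time point.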

Assay [2] is described as follows: A CellTox Green Cytotoxicity Assay to monitor cytotoxicity in HepG2 cells - 32 hour (AID 1224883). Note: nearly all actives have a fitted effect of over 50% in size. Note: potency is the fitted concentration of half-maximal effect. The settings on record: CellTox Green fluorescence; series mostly up to 76.8 µM. Put shortly: as §1
A short description of assay [3]: A CellTox Green Cytotoxicity Assay to monitor cytotoxicity in HEK293 cells - 8 hour (AID 1224884). Note: nearly all actives have a fitted effect of over 35% in size. The settings on record: CellTox Green fluorescence; series mostly up to 76.8 µM. The gist of the method:
(§2)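 HEK293 cells, 600/well, were preincubated 5 hours and then exposed to compounds at 37 C for up to 40 hours. A cell-impermeant cyanine dye staining dead-cell DNA was read by fluorescence at 0, 8, 16, 24, 32 and 40 h time points.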

Assay [4] in a line: qHTS RealTime-Glo MT Cell Viability Assay in HepG2 cells - 16 hour (AID 1224885). Note: nearly all actives have a fitted effect of over 50% in size. Note: potency is the fitted concentration of half-maximal effect. The settings on record: RealTime-Glo luminescence; series mostly up to 76.8 µM. The gist of the method: (§3)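 Luminescence read-out: viable HepG2 cells reduce a prosubstrate to a NanoLuc substrate, giving a signal proportional to live cell number. Reads taken at 0, 8, 16, 24, 32 and 40 h of compound exposure at 37 C.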
(In general: In qHTS, concentration-response curves come from the screen itself.)

Assay [5] is described as follows: qHTS RealTime-Glo MT Cell Viability Assay in HEK293 cells - 24 hour (AID 1224886). Note: nearly all actives have a fitted effect of over 50% in size. Note: potency is the fitted concentration of half-maximal effect. The settings on record: RealTime-Glo luminescence; series mostly up to 76.8 µM. Put shortly: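 Nonlytic real-time viability readout: viable cells convert prosubstrate to NanoLuc substrate, giving luminescence proportional to live cell number. HEK293, 600 cells/well, compound added after 5 h, continuous culture at 37 C.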

Assay [6] can be described thus: qHTS RealTime-Glo MT Cell Viability Assay in HepG2 cells - 0 hour (AID 1224889). Note: nearly all actives have a fitted effect of over 50% in size. The settings on record: RealTime-Glo luminescence; series mostly up to 76.8 µM. The gist of the method:
as §3

Assay [7] can be described thus: qHTS assay to identify small molecule antagonists of the estrogen receptor alpha (ER-alpha) signaling pathway using the BG1 cell line in the presence of 0.1 nM 17-beta-estradiol - cell viability counter screen (AID 1259241). Note: nearly all actives have a fitted effect of over 40% in size. Note: potency is the fitted concentration of half-maximal effect. The settings on record: VM7Luc4E2 (BG1) viability, CellTiter-Fluor protease, 22 h, 0.1 nM estradiol agonist added; series mostly up to 92.4 µM. The gist of the method:
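In this screen, hormone-deprived VM7Luc4E2 cells were seeded at 4,000 per well, dosed with compound and 0.1 nM estradiol final, and incubated 22 hr at 37C and 5% CO2; fluorogenic live-cell protease signal reported viability.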

A short description of assay [8]: qHTS assay to identify small molecule antagonists of the androgen receptor (AR) signaling pathway using the MDA cell line in the presence of 0.5 nM R1881 - cell viability counter screen (AID 1259242). Note: nearly all actives have a fitted effect of over 45% in size. Note: potency is the fitted concentration of half-maximal effect. The settings on record: MDA-kb2 viability, CellTiter-Fluor protease fluorescence, 16 h; series mostly up to 92.4 µM. Put shortly:
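MDA-kb2 cells (MMTV-luciferase, AR/GR responsive) were treated with compounds plus 0.5 nM R1881 (final) for 16 hr at 37C, 0% CO2. Viability was then read in the same wells as live-cell protease fluorescence (CellTiter-Fluor, 30 min).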

Assay [9] has as its target Androgen receptor (Homo sapiens) (UniProt P10275). The experiment in a line: qHTS assay to identify small molecule antagonists of the androgen receptor (AR) signaling pathway using the MDA cell line in the presence of 0.5 nM R1881 (AID 1259243). The following applies: MDA-kb2 MMTV-luciferase, R1881 0.5 nM, 16 h; series mostly up to 92.4 µM. Put shortly: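 MDA-kb2 cells (MMTV-luciferase, responsive to AR and GR) at 3,000/well, rested 5 h at 37C, 0% CO2, then given compounds plus 0.5 nM R1881 (final) for 16 hr. Luciferase read with ONE-Glo after 30 min at room temperature.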

Assay [10] deals with Estrogen receptor (Homo sapiens) (UniProt P03372). As to the kind of experiment: qHTS assay to identify small molecule antagonists of the estrogen receptor alpha (ER-alpha) signaling pathway using the BG1 cell line in the presence of 0.1 nM 17-beta-estradiol (AID 1259244). Note: nearly all actives have a fitted effect of over 50% in size. Note: potency is the fitted concentration of half-maximal effect. The following applies: VM7Luc4E2 (BG1) ERE-luciferase, antagonist mode, 0.1 nM E2, 22 h; series mostly up to 92.4 µM. The gist of the method:
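VM7Luc4E2 cells (endogenous full-length ER-alpha, 4×ERE-luciferase), kept 5 days in phenol red-free, charcoal-stripped FBS medium; 4,000 cells/well. Compounds added with 0.1 nM (final) 17beta-estradiol, 22 hr at 37C; luminescence read with ONE-Glo after 30 min.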

The nature of assay [11]: qHTS assay to identify small molecule HDAC inhibitors (AID 1259364). Note: top concentration of the series differs between compounds; nearly all actives have a fitted effect of over 45% in size. The following applies: HCT-116 HDAC-Glo I/II luminescence, 2 h; series mostly up to 92.4 µM. The gist of the method:
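Wild-type HCT-116 cells, plated overnight at 37 C, exposed to compounds 2 hr at 37 C; luminogenic HDAC-Glo substrate then added 30 min at room temperature. Luminescence reports relative endogenous class I/II HDAC activity.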

The nature of assay [12]: qHTS assay to identify small molecule HDAC inhibitors - cell viability counter screen (AID 1259365). Note: nearly all actives have a fitted effect of over 50% in size. The following applies: HCT-116 viability, CellTiter-Glo ATP luminescence, 2 h; series mostly up to 92.4 µM. Put shortly: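 Measured quantity is CellTiter-Glo luminescence from wild-type HCT-116 cells after compound incubation of 2hr at 37C, 5% CO2; reagent developed 30min at room temperature.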

Assay [13] can be described thus: qHTS assay to identify small molecule agonists of the sonic hedgehog signaling (Shh) pathway (AID 1259368; calls by dose curve; note: nearly all actives have a fitted effect of over 15% in size). The following applies: NIH/3T3 Gli1-Luc reporter, luciferase, 24 h; series mostly up to 92.4 µM. The gist of the method: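 NIH/3T3-derived 3T3Gli1-Luc cells with stably integrated Gli1-driven firefly luciferase, 2,000 cells/well, compounds added after 4 hr. Incubated 24 hr at 37C, 5% CO2; luminescence read after 30 min with luciferase reagent at room temperature.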

Assay [14] in a line: qHTS RealTime-Glo MT Cell Viability Assay in HEK293 cells - 8 hour (AID 1224887). The following applies: RealTime-Glo luminescence; series mostly up to 76.8 µM. Put shortly:
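600 cells/well were plated with the nonlytic NanoLuc/prosubstrate reagent, pre-incubated 5 h, then given 23 nL of compound in DMSO. Incubation at 37 C for 40 h, with luminescence from viable-cell-reduced substrate read repeatedly from 0 h.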

The nature of assay [15]: A CellTox Green Cytotoxicity Assay to monitor cytotoxicity in HEK293 cells - 16 hour (AID 1224888). Note: nearly all actives have a fitted effect of over 35% in size. The following applies: CellTox Green fluorescence; series mostly up to 76.8 µM. The gist of the method: as §2
Assay [16] can be described thus: qHTS assay to identify small molecule antagonists of the sonic hedgehog signaling (Shh) pathway - cell viability counter screen (AID 1259367). Note: nearly all actives have a fitted effect of over 55% in size. The following applies: NIH/3T3 Gli1-Luc viability, CellTiter-Fluor, 24 h; series mostly up to 92.4 µM. Put shortly:
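NIH/3T3-derived Gli1-Luc reporter cells, 2,000/well, plated 4 hr before compound addition, then stimulated with conditioned medium for 24 hr at 37C. Viability measured in the same wells by CellTiter-Fluor fluorescence, reagent added at 23 hr for 1 hr.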

The nature of assay [17]: qHTS assay to identify small molecule antagonists of the sonic hedgehog signaling (Shh) pathway (AID 1259369; calls by dose curve; note: nearly all actives have a fitted effect of over 45% in size; note: potency is the fitted concentration of half-maximal effect). The following applies: NIH/3T3 Gli1-Luc reporter, Shh antagonist, luminescence 24 h; series mostly up to 92.4 µM. Put shortly:
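NIH/3T3-derived Gli1-Luc reporter cells plated 4 h, dosed with compound, then stimulated with conditioned medium for 24 h at 37 C. Firefly luciferase luminescence read after 30 min with detection reagent at room temperature.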

The nature of assay [18]: A CellTox Green Cytotoxicity Assay to monitor cytotoxicity in HepG2 cells - 8 hour (AID 1224890). Note: nearly all actives have a fitted effect of over 45% in size. Note: potency is the fitted concentration of half-maximal effect. The settings on record: CellTox Green fluorescence; series mostly up to 76.8 µM. Put shortly: as §1
The nature of assay [19]: qHTS assay to identify small molecule agonists of the sonic hedgehog signaling (Shh) pathway - cell viability counter screen (AID 1259366). Note: nearly all actives have a fitted effect of over 50% in size. The settings on record: NIH/3T3 Gli1-Luc viability, CellTiter-Fluor, 24 h; series mostly up to 92.4 µM. Put shortly:
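In quantitative high-throughput format, 3T3 Gli1-Luc cells were exposed to compounds for 24hr and multiplexed for viability using CellTiter-Fluor, incubated 1hr at 37C before the fluorescence read.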

Sequence of Estrogen receptor (Homo sapiens) (P03372 whole entry, looked up): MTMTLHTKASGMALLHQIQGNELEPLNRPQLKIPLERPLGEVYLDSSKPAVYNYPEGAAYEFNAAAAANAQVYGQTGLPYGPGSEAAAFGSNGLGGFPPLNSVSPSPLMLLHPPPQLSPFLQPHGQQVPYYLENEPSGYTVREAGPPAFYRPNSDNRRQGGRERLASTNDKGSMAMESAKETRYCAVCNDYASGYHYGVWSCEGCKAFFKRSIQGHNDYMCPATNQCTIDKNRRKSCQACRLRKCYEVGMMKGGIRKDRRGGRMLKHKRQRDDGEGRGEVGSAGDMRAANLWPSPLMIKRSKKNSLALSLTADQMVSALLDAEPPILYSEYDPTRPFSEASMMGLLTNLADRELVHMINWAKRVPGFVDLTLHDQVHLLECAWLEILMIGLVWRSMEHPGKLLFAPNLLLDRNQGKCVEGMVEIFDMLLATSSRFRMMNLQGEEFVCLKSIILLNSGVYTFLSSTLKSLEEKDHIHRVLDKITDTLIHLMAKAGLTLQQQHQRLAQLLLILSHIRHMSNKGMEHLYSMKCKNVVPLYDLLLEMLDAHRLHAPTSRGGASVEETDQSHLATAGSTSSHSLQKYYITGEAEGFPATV
Sequence of Androgen receptor (Homo sapiens) (P10275 whole entry, looked up): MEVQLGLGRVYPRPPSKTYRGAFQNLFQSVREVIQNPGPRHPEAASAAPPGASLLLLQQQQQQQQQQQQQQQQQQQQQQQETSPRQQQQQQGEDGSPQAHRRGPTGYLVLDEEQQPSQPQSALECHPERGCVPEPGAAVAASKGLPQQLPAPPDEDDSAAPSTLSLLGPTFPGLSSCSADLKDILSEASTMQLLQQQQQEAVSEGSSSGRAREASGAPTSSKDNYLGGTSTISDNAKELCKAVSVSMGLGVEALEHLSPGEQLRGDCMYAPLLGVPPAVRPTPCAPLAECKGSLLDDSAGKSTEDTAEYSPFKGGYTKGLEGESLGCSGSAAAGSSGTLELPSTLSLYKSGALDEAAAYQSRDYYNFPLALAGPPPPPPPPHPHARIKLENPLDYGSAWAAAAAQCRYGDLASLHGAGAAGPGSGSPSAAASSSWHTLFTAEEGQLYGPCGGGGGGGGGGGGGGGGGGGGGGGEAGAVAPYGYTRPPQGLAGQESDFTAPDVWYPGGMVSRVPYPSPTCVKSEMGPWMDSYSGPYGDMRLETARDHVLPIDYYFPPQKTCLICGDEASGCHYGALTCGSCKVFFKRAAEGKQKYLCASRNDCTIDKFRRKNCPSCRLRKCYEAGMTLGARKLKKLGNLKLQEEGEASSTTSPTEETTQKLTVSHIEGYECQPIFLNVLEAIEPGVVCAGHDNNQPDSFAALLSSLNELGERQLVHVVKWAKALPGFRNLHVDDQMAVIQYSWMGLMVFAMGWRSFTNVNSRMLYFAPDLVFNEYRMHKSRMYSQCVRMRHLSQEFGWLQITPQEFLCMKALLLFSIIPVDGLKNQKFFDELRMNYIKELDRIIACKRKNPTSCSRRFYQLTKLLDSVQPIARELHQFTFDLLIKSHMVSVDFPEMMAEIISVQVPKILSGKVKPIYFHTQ

As for `Oc1ccc(-c2ccccc2)c(Cl)c1`, the Potency entry in [1], in assay [3], in assay [4], in assay [6], in assay [7] and in [8] was “inactive” throughout. Besides, the Potency result in assay [10], in assay [11], in assay [12] and in [13] was “inactive” each time. Besides, the Potency in assay [2] is 49 µM (active); in assay [5], 24.5 µM (active); in assay [9], 1.93 µM (active).
As for `NC(=O)c1nc(-c2cccc(-c3cc(F)ccc3OCC(F)(F)C(F)(F)F)c2)n[nH]1`, the Potency result in [1], in assay [3], in assay [4], in assay [14], in assay [15] and in assay [6] was “inactive” each time. Also, the Potency result in assay [11], in assay [12], in assay [16] and in [13] was “inactive” each time. Further, the Potency was 43.6 µM (active) in assay [2], 54.5 µM (active) in [9], 54.5 µM (active) in assay [10] and 3.06 µM (active) in assay [17].
Regarding `CC(C)c1cccc(C(C)C)c1N1C(=O)c2ccc(O)cc2C1=O`, the Potency entry in [1], in assay [3], in assay [14], in assay [15], in assay [6] and in [11] was “inactive” each time. In addition, the Potency result in assay [12], in assay [16] and in assay [13] was “inactive” throughout. For the same compound, the Potency in assay [2] was 24.5 µM (active); in assay [4], 49 µM (active); in [18], 38.9 µM (active); in assay [17], 13.7 µM (active).
On to `C=C(C)C(=O)OCCC[Si](Cl)(Cl)Cl`, for which the Potency result in [1], in assay [2], in assay [3], in assay [4], in assay [5] and in assay [14] was “inactive” throughout. The Potency result in assay [15], in [18], in assay [8], in [11], in [12] and in [13] was “inactive” throughout.
In the case of `CCO[Si](CCCSSSSCCC[Si](OCC)(OCC)OCC)(OCC)OCC`, the Potency entry in assay [1], in [2], in [3], in [4], in assay [5] and in assay [14] was “inactive” throughout. Besides, the Potency entry in assay [6], in assay [18], in assay [7], in [10], in assay [19] and in [16] was “inactive” in each case. For the same compound, the Potency result in [13] and in [17] was “inactive” throughout.
Regarding `Oc1cc2ccccc2cc1O`, the Potency result in [1], in assay [2], in assay [3], in [4], in assay [6] and in [7] was “inactive” throughout. For the same compound, the Potency entry in [8], in assay [10], in assay [11], in assay [12], in [16] and in assay [13] was “inactive” throughout. The Potency in assay [9] was 30.6 µM (active).
As for `CC(=O)c1ccccc1N`, the Potency entry in assay [1], in assay [2], in [3], in [4], in assay [15] and in [6] was “inactive” each time. Moreover, the Potency entry in assay [18], in assay [7], in assay [8], in assay [10], in assay [11] and in assay [12] was “inactive” each time. In addition, the Potency result in assay [19], in [16], in assay [13] and in [17] was “inactive” throughout.
Turning to `O=C1NCN(c2ccccc2)C12CCN(CCCC(c1ccc(F)cc1)c1ccc(F)cc1)CC2`, the Potency result in assay [1], in [3], in assay [6], in [11] and in [13] was “inactive” in each case. Besides, the Potency was 6.74 µM (active) in [2]; 7.56 µM (active) in assay [4]; 19 µM (active) in assay [5]; 10.7 µM (active) in [18]; 13.3 µM (active) in assay [7]; 29.8 µM (active) in [8].

These data come from PubChem BioAssay (Tox21).
